Screens from PubChem BioAssay.
M1 ag parental = counter-screen for M1 agonists: effect in parental CHO-K1 cells | Fluo-8 calcium fluorescence; scaled to maximal ATP response, vehicle zero | activation, % at 3 µM | actives 0.48% (n = 360,000); in the data active = activation above about 15%;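 also: untransfected CHO-K1 host cells lacking M1 receptor as counterscreen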
M4 ag = human M4 muscarinic receptor agonists, primary screen, CHO-K1 cells, Fluo-8 calcium fluorescence; AID 624127, 2012; activation, % at 3 µM; CHO-K1 hM4/Gqi5; vehicle 0%, full acetylcholine response 100%; actives 0.14% (n = 360,000);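 active = activation above the run mean over all test wells plus 3 SD, cut at about 32% in these data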;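 also: peak over basal fluorescence ratio per well then scaled between controls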
Target sequence (P08173 whole entry, looked up): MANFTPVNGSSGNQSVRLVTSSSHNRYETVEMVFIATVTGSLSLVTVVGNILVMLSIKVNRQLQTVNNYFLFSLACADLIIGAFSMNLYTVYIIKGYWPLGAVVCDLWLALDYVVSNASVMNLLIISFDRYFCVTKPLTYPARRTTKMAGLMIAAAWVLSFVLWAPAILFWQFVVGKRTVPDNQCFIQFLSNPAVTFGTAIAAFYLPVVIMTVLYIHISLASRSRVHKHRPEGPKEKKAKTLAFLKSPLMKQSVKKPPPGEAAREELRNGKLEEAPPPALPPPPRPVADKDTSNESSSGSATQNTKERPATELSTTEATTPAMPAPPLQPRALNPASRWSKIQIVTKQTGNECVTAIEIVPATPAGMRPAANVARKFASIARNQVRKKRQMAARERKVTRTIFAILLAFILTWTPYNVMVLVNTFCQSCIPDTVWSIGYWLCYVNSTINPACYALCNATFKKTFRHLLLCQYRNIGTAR
M4 antag = human M4 muscarinic receptor antagonists, primary screen, CHO cells, Fluo-8 calcium fluorescence. CHO-hM4 cells, ACh EC80. inhibition, % at 3 µM. actives 0.73% (n = 360,000);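 active = inhibition above its plate's cutoff, the mean inhibition of sample wells plus 3 SD, cut at about 27% in these data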
CHO-K1 Ca antag = counter-screen for M1 antagonists: effect in parental CHO-K1 cells | actives 0.6% (n = 360,000) | ATP-induced calcium, Fluo-8 fluorescence | inhibition, % at 3 µM;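 active = inhibition above a per-plate cutoff, the plate's mean sample inhibition plus 3 SD, cut at about 24% in these data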
CHO-K1 Ca PAM = nonselective calcium activators in parental CHO-K1 cells, primary screen, counter-screen for M1 PAM project, cell-based, Fluo-8 calcium fluorescence, full deck, 1536-well | ATP EC20; 0% at ATP EC20, 100% at ATP max | activation, % at 3 µM | actives 0.02% (n = 360,000) | AID 602247, 2012;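 active = activation above the run cutoff, the mean activation of all test compounds plus 3 SD, cut at about 40% in these data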;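 also: peak over basal fluorescence ratio in a 140 s read after ATP addition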
CHRM4 PAM = human M4 muscarinic receptor positive allosteric modulators, primary screen, CHO-K1 cells, Fluo-8 calcium fluorescence. CHO-K1 hM4/Gqi5, ACh EC20; 0% = ACh EC20, 100% = maximal ACh. activation, % at 3 µM. actives 0.4% (n = 360,000). AID 624126, 2012;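 active = activation above its plate's cutoff, the mean activation of sample wells plus 3 SD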
A number is an active result; - = inactive. Compounds with a hit are over-represented: about 2% of the library has one in this group of screens.

SMILES	M1 ag parental	M4 ag	M4 antag	CHO-K1 Ca antag	CHO-K1 Ca PAM	CHRM4 PAM
CC(C)C[C@H]1CN=C(Nc2ccccc2)N1CCc1cccc(F)c1	85	126	62	43	-	-
CC(C)Cn1c([N+](=O)[O-])nc2c1c(=O)[nH]c(=O)n2C	-	-	-	-	-	-
Cc1ccc(C(C(=O)NC2CCCCC2)N2CCCC2)cc1 (centres undefined)	-	-	-	-	-	-
CCCCNc1c(-c2cccc(-c3ccc(OC)cc3)c2)nc2cc(C)ccn12	-	-	42	-	-	-
CCOc1ccc(CNS(=O)(=O)c2cccs2)cc1OCC	-	-	-	-	-	-
O=C(O)C1(Nc2ccccc2)CCCC1	-	-	-	-	-	-
S=C(NCc1ccncc1)Nc1cc(Cl)cc(Cl)c1	-	-	-	27	-	-
C(=C\c1ccccc1)/CN1CCN(C(c2cc3ccccc3o2)c2nnnn2C2CCCC2)CC1 (centres undefined)	-	-	-	-	-	-
CCCn1c(=O)c(C(=O)NCc2ccccc2Cl)c(O)c2ccccc21	-	-	-	-	-	-
CCOC(=O)C1CCN(C(=O)c2ccc(N(C)S(=O)(=O)c3ccc(OC)cc3)cc2)CC1	-	-	-	-	-	-
Cc1ccc(S(=O)(=O)NC(CC(C)C)C(=O)Oc2ccc3c4c(c(=O)oc3c2)CCC4)cc1 (centres undefined)	-	-	-	25	-	-
COc1ccc(C(c2nnnn2C2CCCCC2)N2CCN(C/C=C/c3ccccc3)CC2)cc1 (centres undefined)	-	-	30.8	-	-	-
COc1ccc(O)c(C(=O)c2coc(=N)c(C(=O)Nc3ccc(SC(F)F)cc3)c2)c1	17	-	-	-	-	-
CC(Sc1ccc(Cl)cc1)C(=O)NCC(c1ccco1)N1CCCCC1 (centres undefined)	-	-	-	-	-	-
CCOC(=O)C1(Cc2ccccc2)CCN(Cc2cn(CC(=O)OC)c3ccccc23)CC1	-	-	-	-	-	20
CC1(C)Cc2c(C#N)c(N3CCCC3)nc(-c3ccco3)c2CO1	-	-	-	-	-	-
Cc1ccc(-c2nc(-c3ccncc3)no2)cc1C	-	-	-	-	-	-
C[C@@H](C(=O)N1CCN(C(=O)OC(C)(C)C)CC1)n1cc(CCC(=O)O)nn1	-	-	-	-	-	-
O=C(Nc1ccc2snnc2c1)Nc1cccc2ccccc12	-	-	-	29.1	-	-
N#Cc1c(N2CCOCC2)nc(-c2ccco2)c2c1CCCC2	-	-	-	25	-	-
CSc1ccc(C(=O)C2CCCN(Cc3ccc(N4CCNC4=O)cc3)C2)cc1 (centres undefined)	-	-	70	-	-	-
CC(OC(=O)c1c2c(nc3ccccc13)/C(=C\c1ccc3c(c1)OCO3)CCC2)C(=O)Nc1ccc(S(N)(=O)=O)cc1 (centres undefined)	-	-	-	-	-	-
CCc1ncc(CN2CCC(C(=O)Nc3ccc(-n4nc(C)cc4C)cc3)CC2)cn1	-	-	-	-	-	-
CC(Sc1nnc(C2CC2)n1Cc1ccccc1)C(=O)N1CCNC1=O (centres undefined)	-	-	-	-	-	-
CCc1ccccc1NC(=O)NC1CCCCC1	-	-	-	-	-	-
SMILES	M1 ag parental	M4 ag	M4 antag	CHO-K1 Ca antag	CHO-K1 Ca PAM	CHRM4 PAM
O=C(Nc1cccc(-c2nnc(-c3ccco3)o2)c1)C(c1ccccc1)c1ccccc1	-	-	-	-	-	-
CN1CCC(OC(c2ccccc2)c2ccc(Cl)cc2)C1 (centres undefined)	-	-	57.8	-	-	-
COc1cccc(C(C(=O)NC2CCCC2)N(C(=O)c2ccco2)c2ccc(NC(C)=O)cc2)c1OC (centres undefined)	-	-	-	-	-	20.9
CC1Cc2cc(-c3csc(NC(=O)Cc4cccs4)n3)ccc2N1S(C)(=O)=O (centres undefined)	-	-	29	-	-	-
CC1(C)Cc2c(cnn2-c2ccccc2)C(=O)/C1=N\NC(=O)c1ccncc1	-	-	-	-	-	18.0
CCN(CC)CCC(O)(c1ccccc1)C1CCCCC1 (centres undefined)	-	-	85	-	-	-
COc1ccccc1N1CCN(C(=O)c2ccc(CN3CCOCC3)cc2)CC1	-	-	-	-	-	-
CSc1nc(C)cc(SCC(=O)N/N=C/c2ccccc2)n1	-	-	-	-	-	-
O=C(c1cccc(Br)c1)N1CCN(c2cnn(-c3ccccc3)c(=O)c2Cl)CC1	-	-	-	-	-	35
N#Cc1ccc(-c2ccc(F)cc2)nc1Oc1ccc(Cl)c(Cl)c1	-	-	-	-	-	32.6
O=C(Nc1cccc(NC(=O)c2ccc(-c3cccc(Br)c3)o2)c1)c1ccco1	-	-	33	-	-	-
CC(C)C[C@@H](CO)N(Cc1ccccc1)S(=O)(=O)N(Cc1ccccc1)[C@H](CO)CC(C)C	-	-	39	-	-	-
C=CC(O)(C#CCN(CC)CC)c1ccccc1 (centres undefined)	-	-	-	-	-	-
CN(C)Cc1ccccc1Cc1ccccc1	-	-	-	-	-	-
COc1ccc(C(=O)C2CCCN(C(=O)Cn3nc(C)cc3C)C2)cc1F (centres undefined)	-	-	29	-	-	-
COc1ccc(C2Nc3cc(OC)ccc3-n3cccc32)cc1 (centres undefined)	-	-	-	-	-	17
O=C(Nc1ccccc1Cl)NC1CCCCCCC1	23.4	-	-	-	-	-
COc1cccc(-c2cc(C(=O)N3CCN(c4ncccn4)CC3)c3ccccc3n2)c1	-	-	-	34	-	-
COc1ccc(/C=C/C(=O)Nc2ccccc2C(F)(F)F)cc1	-	-	-	-	-	21
O=C(Cc1ccccc1)NC1CCN(C(=O)NCc2ccccc2)CC1	-	-	-	-	-	-
CC1(C)C(=O)OC(/C=C/c2cccc([N+](=O)[O-])c2)C(C)(C)C1=O (centres undefined)	-	-	-	-	-	-
CCN(CC)CCn1c(=S)[nH]c2cc(C(=O)NCc3ccc(C)cc3)ccc2c1=O	-	-	-	-	-	-
C[C@@H]1CCCCO[C@@H](CN(C)C(=O)c2ccccc2)[C@@H](C)CN([C@H](C)CO)C(=O)c2cc(N(C)C)ccc2O1	-	-	-	-	-	-
CC(C)C[C@@H](NC(=O)C1CCC(CNC(=O)[C@H](Cc2ccccc2)NC(=O)OC(C)(C)C)CC1)C(=O)O (some centres undefined)	-	-	-	-	-	-
COc1ccccc1N1C(=O)C2C(C(=O)c3ccccc3)=NN(c3ccc(C)cc3)C2C1=O (centres undefined)	-	-	-	-	-	-
Cc1ccc(NC(=O)CSc2ccc(S(=O)(=O)N3CCCC3)cn2)cc1F	16	-	-	-	-	-
COc1ccc(-c2cc(C(N)=O)nc(N3CCCCCC3)n2)cc1	-	-	-	-	-	28
CC1(c2ccc(Cl)cc2)NC(=O)N(CC(=O)Nc2cccnc2Cl)C1=O (centres undefined)	17	-	-	-	-	-
